tim10-1 inh: growth inhibitors of tim10-1 mutant yeast, primary screen, luminescence, uHTS. S. cerevisiae tim10-1 ts strain growth, BacTiter-Glo, 24 h. inhibition, % at 20 µM. 2.2% of 330,000 active;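 active = inhibition of at least 40%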;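 also: mutant grown at 25 °C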
tim23-1 inh: growth inhibitors of tim23-1 mutant yeast, primary screen, luminescence, uHTS. S. cerevisiae tim23-1 growth, BacTiter-Glo luminescence, 24 h. inhibition, % at 20 µM. 1.3% of 330,000 active;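 active = growth inhibition of the mutant yeast at or above 50%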;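 also: temperature-sensitive mutant grown at 25 °C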
NALP3 yeast inh: NALP3 inflammasome inhibitors in reconstituted yeast, primary screen, luminescence, uHTS; Yeast reconstituted NLRP3/ASC/caspase-1, beta-gal luminescence, 24 h; inhibition, % at 10 µM; 0.39% of 330,000 active;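 active = inhibition of 50% or more; inactive = inhibition below 50%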
SKKanGAS inh: S. pyogenes SKKanGAS growth inhibitors in kanamycin, primary screen, streptokinase expression inhibitor project, SKKanGAS strain, BacTiter-Glo luminescence; 6 h; inhibition, % at 7.5 µM; 1.3% of 300,000 active; AID 1662, 2009;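 active = mean replicate score, as percent of positive control median, at least 50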;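 also: strain carries kanamycin resistance gene driven by streptokinase promoter and grows in 40 µg/ml kanamycin; loss of luminescence reflects streptokinase promoter inhibition or plain growth inhibition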
TIM10 inh: growth inhibitors of isogenic TIM10 control yeast, primary screen, counter-screen for tim10-1 yeast inhibitor project, luminescence, uHTS; 1.4% of 330,000 active; AID 463195, 2010; S. cerevisiae TIM10 strain growth, BacTiter-Glo luminescence, 24 h; inhibition, % at 10 µM;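 active = inhibition of 40% or more at the single tested concentration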;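 also: wild-type TIM10 isogenic control strain grown at permissive 25 °C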
NALP1 inh: NALP1 inflammasome inhibitors in reconstituted yeast, colorimetric, S. cerevisiae, triplicate retest; S. cerevisiae NALP1/ASC/caspase-1 growth, X-gal OD620, 72 h; 0.61% of 280,000 active; inhibition, % at 10 µM; AID 2071, 2009; in the data active = inhibition mostly above about 24%, no sharp cut-off; inactive = mostly below about 32%
tim10-1 conf: growth inhibitors of tim10-1 mutant yeast, confirmation, single concentration, luminescence, S. cerevisiae | 56% of 7,400 active | AID 463213, 2010 | shares compounds with tim10-1 inh | S. cerevisiae tim10-1 ts strain growth, BacTiter-Glo, 24 h | inhibition, % at 20 µM;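 active = inhibition of yeast growth at or above a set limit in either of two repeat tests at 20 µM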;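 also: tim10-1 mutant grown at permissive 25 °C to find synthetic lethal compounds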
Large screens that a line does not name were inactive (follow-up assays come after a bar, where shown). This is a sample that favours compounds with a hit; in the whole collection about 4.9% have one here.

Cc1cc(O)ccc1N/C=C(\C#N)c1nc2ccccc2o1	none
CS(=O)(=O)c1ccc(S(=O)CC(=O)OCc2ccccc2)c([N+](=O)[O-])c1 (stereo not given)	none (no result: tim10-1 inh, tim23-1 inh, NALP3 yeast inh, TIM10 inh)
COc1ccc(N2CCN(C(=O)c3cc(-c4ccc(F)cc4)[nH]c3C)CC2)cc1	tim10-1 inh 42.0 | tim10-1 conf 39.7
O=C(O)CC/C(=N\Nc1ccc(Cl)cc1)c1cccs1	tim10-1 inh 41 | tim10-1 conf inactive
Cc1cc(OCc2cc(C(=O)N(C)C(C)c3ccccn3)no2)cc(C)c1Cl (stereo not given)	tim10-1 inh 41 | tim10-1 conf inactive
Cc1ccsc1C(=O)OCC(=O)NC1CCCC(C)C1C (stereo not given)	none (no result: SKKanGAS inh, NALP1 inh)
COC(=O)C(C(=O)OC)C(C[N+](=O)[O-])c1ccc(OC)c(OC)c1 (stereo not given)	none
CC1(C)N=C(SCC(=O)Nc2ccc(Cl)cc2)C(c2ccccc2)=N1	none
CCOc1cc(-c2c(C#N)c(N)nc3c2CCCC3C)ccc1O (stereo not given)	tim10-1 inh 46 | tim10-1 conf 35
O=C(Nc1c(Cl)ccc2nsnc12)c1ccc([N+](=O)[O-])o1	tim10-1 inh 52 | tim10-1 conf 33
COc1ccccc1NC(=O)c1ccc2c(c1)CCN2S(C)(=O)=O	none
COc1ccc(-c2cc(C(=O)Nc3ccccc3N3CCOCC3)c3ccccc3n2)cc1OC	tim10-1 inh 42 | tim10-1 conf inactive
O=C1COc2ccc(S(=O)(=O)CCC(=O)NC3CCCCC3)cc2N1	none
Cc1onc(-c2c(F)cccc2Cl)c1C(=O)Nc1cccc(S(=O)(=O)NCc2ccco2)c1	none
Cc1cc2nc(-c3ccc4c(c3)CCC4)ccn2n1	tim10-1 inh 41 | tim10-1 conf inactive
Cc1ccc(OCC(=O)N2CCOCC2)cc1C	none
O=S(=O)(Nc1ccc(S(=O)(=O)Nc2ccccc2)cc1)c1ccccc1	none
Cn1c(N2CCOCC2)nc(-c2ccccc2)c1-c1ccccc1	tim10-1 inh 45.9 | tim10-1 conf 39.2
O=C(Cn1c(O)c(/C=C2\C=Nc3ccc(Br)cc32)sc1=O)N1CCCC1	tim10-1 inh 52 | tim10-1 conf inactive
CCOC(=O)c1cnc(-n2nc(C)cc2C)nc1NNc1ncc(-c2ccccc2)cn1	tim10-1 inh 54 | tim10-1 conf inactive
Cc1cc(=O)n2[nH]c(C)c(-c3ccccc3)c2n1	none
COc1ccc(CCNC(=O)CCc2nc3sc4c(c3c(=O)[nH]2)CCCC4)cc1	tim10-1 inh 97 | tim10-1 conf inactive
CCOC(=O)c1cnc2ccc(C)cc2c1Nc1ccc(N2CCOCC2)cc1	tim10-1 inh 41 (no result: NALP1 inh) | tim10-1 conf inactive
COc1ccc(NC(=O)/C=C/c2ccccc2[N+](=O)[O-])c(OC)c1	none
Cc1cc(OCC(=O)N2CCc3ccccc3C2)c2c(-c3ccccc3)cc(=O)oc2c1	tim10-1 inh 46 | tim10-1 conf inactive
CCN(c1ccc(C(=O)CSc2nnc(C3CC3)n2C2CC2)cc1)S(C)(=O)=O	none (no result: SKKanGAS inh, NALP1 inh)
CCN(CC)CC(O)Cn1c(C)c(-c2ccccc2)c2cc([N+](=O)[O-])ccc21 (stereo not given)	none
O=[N+]([O-])c1ccc(C2CC(c3ccccc3)=Nc3ccccc3S2)cc1 (stereo not given)	tim10-1 inh 43 | tim10-1 conf inactive
CN(c1ccccc1)S(=O)(=O)c1ccc(NC(=O)c2ccccc2)cc1	none
O/N=C/c1cc(Br)ccc1OCc1ccccc1F	none (no result: NALP1 inh)
O=C(Nc1ccccc1C(=O)N1CCN(c2cccc(Cl)c2)CC1)C1=CSCCO1	none
COc1ccc2sc(-c3ccc(SC)cc3)c(-c3ccc(O)cc3)c2c1	none (no result: SKKanGAS inh, NALP1 inh)
C/C(=N\NC(=O)c1ccccc1)c1c(C)[nH]n(-c2ccccc2)c1=O	none
O=C(N/N=C/c1ccccc1[N+](=O)[O-])c1ccncc1	none
CC(=O)N(\C=C/C=C/C=C1\Sc2ccccc2C1=O)c1ccccc1	tim10-1 inh 41 | tim10-1 conf 46
CCOC(=O)c1c(C)[nH]c2cc(Br)c(O)cc12	none
Clc1cccc(Cl)c1/C=C/c1ccn[nH]1	tim10-1 inh 54.7 | tim10-1 conf 39.6
Cc1csc(NC(=O)C(C)N2C(=O)c3ccccc3S2(=O)=O)n1 (stereo not given)	none
CC(=O)c1cccc(NC(=O)CCn2c(=S)oc3ccccc32)c1	none
Cc1ccc(CNc2ccc(N3CCN(C)CC3=O)cc2)cc1	none (no result: SKKanGAS inh, NALP1 inh)
CCC(C)NC(=O)CSc1ccc(S(=O)(=O)N(C)C2CCCCC2)cn1 (stereo not given)	none (no result: SKKanGAS inh, NALP1 inh)
COc1ccc(C(CNC(=O)CCC(=O)c2ccc(C)s2)N2CCOCC2)cc1 (stereo not given)	none (no result: SKKanGAS inh, NALP1 inh)
CN1C2C=C3C(C#N)=C(N)C(C#N)(C#N)[C@@H](c4cccs4)C3C1CC2 (stereo not given in full)	none
CCn1c(C)cc(O)c(C(=O)Nc2cccc(Cl)c2)c1=O	tim10-1 inh 45 | tim10-1 conf inactive
CC(C)c1ccc(NC2CCCN(C(=O)CC3CCCC3)C2)cc1 (stereo not given)	none
COc1ccc(S(=O)(=O)N/N=C(/C)c2ccc(Cl)cc2)cc1	tim10-1 inh 52 | tim10-1 conf 44
COc1ccccc1/C=N\NC(=O)c1c(C)nc2ccc(Cl)cn12	none
CCS(=O)(=O)c1ncc(Cl)c(C(=O)Nc2ccc(S(=O)(=O)N3CCC(C)CC3)cc2)n1	tim10-1 inh 42 | tim10-1 conf inactive
COc1cc(C(=O)O/N=C(\N)c2ccc([N+](=O)[O-])cc2)cc(OC)c1OC	tim10-1 inh 59.3 | tim10-1 conf 47.5
Cc1ccc(S(=O)(=O)/N=C(\N)Nc2nc(C)c3ccccc3n2)cc1	tim10-1 inh 45 | tim10-1 conf inactive
COc1ccc(C(C)=O)cc1Cn1nc(C)c([N+](=O)[O-])c1C	none
O=C(COn1nnc2ccc(Cl)cc21)NC12CC3CC(CC(C3)C1)C2	tim10-1 inh 40.5 | tim10-1 conf 32.4
COc1ccc2c(c1)OC[C@H]1[C@H]2N2C(=O)c3cc(OC)ccc3NC(=O)[C@@]2(C)[C@H]1c1ccccc1	tim10-1 inh 44 (no result: SKKanGAS inh, NALP1 inh) | tim10-1 conf inactive
COc1cc(/C=C/C(=O)CC(=O)/C=C/c2ccc(O)c(OC)c2)ccc1O	none (no result: NALP3 yeast inh) | tim10-1 conf 39
CCCc1ccc(C(C)NC(=S)NC2CCCCC2)cc1 (stereo not given)	none
Cc1ccc(OCC(=O)O/N=C(\N)Cc2cccs2)cc1C	tim10-1 inh 44 (no result: NALP1 inh) | tim10-1 conf inactive
N/C(=N\OC(=O)c1ccc([N+](=O)[O-])cc1)c1cccnc1	tim10-1 inh 40 | tim10-1 conf 37
CCn1c2ccccc2c2nnc(SCC(N)=O)nc21	none
N/C(=N\OC(=O)N1CCOCC1)c1ccc(Cl)cc1	tim10-1 inh 60.9 | tim10-1 conf 49.0
